Drawing on PubChem BioAssay (EPA / NIEHS), this text covers AC50 and outcome for three compounds.

Calls of active or inactive are those of the source. Rule for the calls: active = hit-call score of the fitted dose curve at least 0.9, where 1 is the maximum; inactive = score below 0.9.

Read-out in test [1]: CFLAR gene, CFLAR (gene 8837)
Description: LTEA_HepaRG_CFLAR: Life Technologies and Expression Analysis (LTEA) Assay for CFLAR gene using HepaRG (AID 2283455). To be noted: mRNA level, 48 h; actives raise or lower the signal. The method, boiled down:
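Differentiated HepaRG cells in serum-free induction medium were exposed 48 h in duplicate to eight half-log concentrations up to 100 uM in 0.5% DMSO; mRNA measured by TaqMan qRT-PCR, normalized to ACTB, GAPDH, POLR2A; bidirectional fitting versus DMSO.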

Read-out in test [2]: Forkhead box O1 (FOXO1), FOXO1 (gene 2308)
Description: LTEA_HepaRG_FOXO1: Life Technologies and Expression Analysis (LTEA) Assay for Forkhead box O1 (FOXO1) using HepaRG (AID 2283456). The following applies: mRNA level, 48 h; actives raise or lower the signal. In a few lines: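 Differentiated HepaRG cells, in serum-free induction medium with 0.5% DMSO, exposed 48 h in duplicate to 8-point half-log series from 100 uM. FOXO1 mRNA measured by TaqMan qRT-PCR, normalized to ACTB, GAPDH, POLR2A; bidirectional fit versus DMSO.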

Test [3] can be described thus: CEETOX_H295R_TESTO: CeeTox H295R High-throughput Steroidogenesis Assay for Testosterone (TESTO) (AID 2283457). The following applies: actives raise or lower the signal. In a few lines: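 Testosterone secreted into the medium over 48 h by H295R cells (maximum passage 10) was quantified by LC-MS/MS after MTBE extraction. Fitted in both directions against DMSO, with concentrations diluted until MTT viability was ≥70%.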

Read-out in test [4]: growth arrest and DNA damage 45 (GADD45A), GADD45A (gene 1647)
Nature of the test: LTEA_HepaRG_GADD45A: Life Technologies and Expression Analysis (LTEA) Assay for growth arrest and DNA damage 45 (GADD45A) using HepaRG (AID 2283458). To be noted: mRNA level, 48 h; actives raise or lower the signal. In a few lines: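 Differentiated HepaRG cells exposed 48 h in serum-free induction medium to 8 concentrations, top 100 uM in half-log steps, 0.5% DMSO. GADD45A mRNA quantified by qRT-PCR, normalized to ACTB, GAPDH and POLR2A; bidirectional fit versus DMSO.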

Read-out in test [5]: Forkhead box O3 (FOXO3), FOXO3 (gene 2309)
Description: LTEA_HepaRG_FOXO3: Life Technologies and Expression Analysis (LTEA) Assay for Forkhead box O3 (FOXO3) using HepaRG (AID 2283459). To be noted: mRNA level, 48 h; actives raise or lower the signal. In a few lines:
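Differentiated human HepaRG cells, 48 h post-plating, exposed in duplicate for 48 h in serum-free induction medium; 8-point half-log series from 100 uM in 0.5% DMSO. FOXO3 mRNA by TaqMan qRT-PCR, normalized to ACTB/GAPDH/POLR2A; bidirectional fit versus DMSO.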

Read-out in test [6]: ABC Transporter (ABCB1), ABCB1 (gene 5243)
Description: LTEA_HepaRG_ABCB1: Life Technologies and Expression Analysis (LTEA) Assay for ABC Transporter (ABCB1) using HepaRG (AID 2283460). To be noted: mRNA level, 48 h; actives raise or lower the signal. The method, boiled down:
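HepaRG cells exposed in duplicate for 48 h in serum-free induction medium to eight half-log concentrations up to 100 uM in 0.5% DMSO. ABCB1 mRNA quantified by qRT-PCR, normalised to ACTB, GAPDH and POLR2A; fitted bidirectionally versus DMSO.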

Read-out in test [7]: growth arrest and DNA damage 45 (GADD45B), GADD45B (gene 4616)
Description: LTEA_HepaRG_GADD45B: Life Technologies and Expression Analysis (LTEA) Assay for growth arrest and DNA damage 45 (GADD45B) using HepaRG (AID 2283461). To be noted: mRNA level, 48 h; actives raise or lower the signal. In a few lines: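 Transcript level quantified by Fluidigm TaqMan qRT-PCR with three housekeeping genes for normalization, analyzed for up- or down-regulation against 0.5% DMSO. HepaRG cultures dosed 48 h at eight half-log concentrations up to 100 uM, duplicates.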

Read-out in test [8]: ABC Transporter (ABCC3), ABCC3 (gene 8714)
Nature of the test: LTEA_HepaRG_ABCC3: Life Technologies and Expression Analysis (LTEA) Assay for ABC Transporter (ABCC3) using HepaRG (AID 2283462). The following applies: mRNA level, 48 h; actives raise or lower the signal. In a few lines:
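Transcript level by TaqMan qRT-PCR, normalised to three housekeeping genes, fitted in both directions relative to vehicle. Chemicals tested in duplicate at eight half-log concentrations up to 100 uM for 48 h on HepaRG cells (0.5% DMSO).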

Read-out in test [9]: ABC Transporter (ABCB11), ABCB11 (gene 8647)
Nature of the test: LTEA_HepaRG_ABCB11: Life Technologies and Expression Analysis (LTEA) Assay for ABC Transporter (ABCB11) using HepaRG (AID 2283463). To be noted: mRNA level, 48 h; actives raise or lower the signal. In a few lines:
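Differentiated human HepaRG cells in serum-free induction medium, dosed in duplicate for 48 h. Eight-point half-log series from 100 uM in 0.5% DMSO; ABCB11 mRNA by qRT-PCR, normalized to ACTB, GAPDH, POLR2A, fitted bidirectionally versus DMSO.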

Read-out in test [10]: ABC Transporter (ABCC2), ABCC2 (gene 1244)
Nature of the test: LTEA_HepaRG_ABCC2: Life Technologies and Expression Analysis (LTEA) Assay for ABC Transporter (ABCC2) using HepaRG (AID 2283464). To be noted: mRNA level, 48 h; actives raise or lower the signal. In a few lines: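 Endpoint is ABCC2 transcript level from qRT-PCR, normalized to three housekeeping genes and fitted bidirectionally relative to DMSO. Human HepaRG cells received test chemical for 48 h at up to 100 uM (8 points, half-log steps, 0.5% DMSO), duplicate wells.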

Read-out in test [11]: ATP-citrate lyase (ACLY), ACLY (gene 47)
Description: LTEA_HepaRG_ACLY: Life Technologies and Expression Analysis (LTEA) Assay for ATP-citrate lyase (ACLY) using HepaRG (AID 2283466). To be noted: mRNA level, 48 h; actives raise or lower the signal. In a few lines: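 Differentiated HepaRG cells exposed 48 h in serum-free induction medium to eight half-log concentrations up to 100 uM in 0.5% DMSO, duplicates. Transcript measured by Fluidigm TaqMan qRT-PCR, normalized to ACTB, GAPDH, POLR2A; bidirectional fit versus DMSO.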

Read-out in test [12]: Peroxisomal acyl-coenzyme A oxidase 1 (ACOX1) gene, ACOX1 (gene 51)
Description: LTEA_HepaRG_ACOX1: Life Technologies and Expression Analysis (LTEA) Assay for Peroxisomal acyl-coenzyme A oxidase 1 (ACOX1) gene using HepaRG (AID 2283467). To be noted: mRNA level, 48 h; actives raise or lower the signal. The method, boiled down:
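HepaRG cells, plated 48 h then switched to serum-free induction medium, were exposed in duplicate for 48 h to 8-point half-log concentrations up to 100 uM in 0.5% DMSO. ACOX1 mRNA was measured by qRT-PCR, normalized to ACTB/GAPDH/POLR2A, and fitted bidirectionally versus DMSO.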

Read-out in test [13]: Alkaline Phosphatase, Placental (ALPP) gene, ALPP (gene 250)
Nature of the test: LTEA_HepaRG_ALPP: Life Technologies and Expression Analysis (LTEA) Assay for Alkaline Phosphatase, Placental (ALPP) gene using HepaRG (AID 2283468). To be noted: mRNA level, 48 h; actives raise or lower the signal. In a few lines: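 ALPP transcript level, measured by qRT-PCR and normalized to three housekeeping genes (ACTB, GAPDH, POLR2A), after 48 h dosing of differentiated HepaRG in serum-free induction medium. Top concentration 100 uM with half-log dilutions (8 points, 0.5% DMSO, duplicates); bidirectional fitting relative to DMSO.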

Read-out in test [14]: Bcl-2 (BAD) gene, BAD (gene 572)
Description: LTEA_HepaRG_BAD: Life Technologies and Expression Analysis (LTEA) Assay for Bcl-2 (BAD) gene using HepaRG (AID 2283469). To be noted: mRNA level, 48 h; actives raise or lower the signal. The method, boiled down: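 Differentiated HepaRG cells were exposed in duplicate in 0.5% DMSO for 48 h to eight-point half-log concentrations up to 100 uM. BAD mRNA was measured by Fluidigm TaqMan qRT-PCR, normalized to ACTB, GAPDH and POLR2A, and fitted bidirectionally against DMSO.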

Read-out in test [15]: Bcl-2 (BAX) gene, BAX (gene 581)
Description: LTEA_HepaRG_BAX: Life Technologies and Expression Analysis (LTEA) Assay for Bcl-2 (BAX) gene using HepaRG (AID 2283470). The following applies: mRNA level, 48 h; actives raise or lower the signal. The method, boiled down:
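Differentiated HepaRG cells exposed 48 h in serum-free induction medium, eight half-log concentrations from 100 uM, in duplicate, 0.5% DMSO vehicle. BAX mRNA by TaqMan qRT-PCR, normalised to ACTB, GAPDH and POLR2A.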

Read-out in test [16]: adenosine kinase (ADK) gene, ADK (gene 132)
Nature of the test: LTEA_HepaRG_ADK: Life Technologies and Expression Analysis (LTEA) Assay for adenosine kinase (ADK) gene using HepaRG (AID 2283471). To be noted: mRNA level, 48 h; actives raise or lower the signal. In a few lines:
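ADK expression quantified by qRT-PCR, normalised to three housekeeping genes, after 48 h exposure of HepaRG cells to eight concentrations (top 100 uM, half-log steps, duplicate, 0.5% DMSO). Up- or down-regulation fitted relative to vehicle.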

Read-out in test [17]: Alpha-fetoprotein (AFP) gene, AFP (gene 174)
Nature of the test: LTEA_HepaRG_AFP: Life Technologies and Expression Analysis (LTEA) Assay for Alpha-fetoprotein (AFP) gene using HepaRG (AID 2283472). The following applies: mRNA level, 48 h; actives raise or lower the signal. In a few lines: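 Differentiated human HepaRG cells exposed 48 h in serum-free induction medium, 8-point half-log series from 100 uM in 0.5% DMSO, duplicate. AFP mRNA by qRT-PCR, normalized to ACTB, GAPDH, POLR2A; bidirectional fit vs DMSO.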

Read-out in the next test: BCL2L11 (gene 10018)
Nature of the test: LTEA_HepaRG_BCL2L11: Life Technologies and Expression Analysis (LTEA) Assay for Bcl-2 (BCL2L11) gene using HepaRG (AID 2283473). The following applies: mRNA level, 48 h; actives raise or lower the signal. The method, boiled down:
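BCL2L11 transcript levels are measured by Fluidigm qRT-PCR, normalized to three housekeeping genes. HepaRG cultures were plated 48 h, then treated 48 h with test chemical (top 100 uM, half-log, 0.5% DMSO vehicle); curves were fitted bidirectionally against DMSO.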

Read-out in test [18]: Apolipoprotein A-V (APOA5) gene, APOA5 (gene 116519)
Nature of the test: LTEA_HepaRG_APOA5: Life Technologies and Expression Analysis (LTEA) Assay for Apolipoprotein A-V (APOA5) gene using HepaRG (AID 2283474). The following applies: mRNA level, 48 h; actives raise or lower the signal. In a few lines:
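APOA5 transcript levels were quantified by qRT-PCR, normalized to three housekeeping genes, after 48 h chemical treatment of HepaRG cells (8 points, 100 uM maximum, half-log steps, 0.5% DMSO). Curves fitted in both directions against vehicle.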

Read-out in test [19]: Broad substrate specificity ATP-binding cassette transporter ABCG2 (Homo sapiens) (UniProt Q9UNQ0)
Description: LTEA_HepaRG_ABCG2: Life Technologies and Expression Analysis (LTEA) Assay for ABC Transporter (ABCG2) using HepaRG (AID 2283465). To be noted: mRNA level, 48 h; actives raise or lower the signal. The method, boiled down:
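Differentiated HepaRG cells were exposed for 48 h in serum-free induction medium to 8 half-log concentrations, top 100 uM, in 0.5% DMSO. ABCG2 mRNA was measured by qRT-PCR, normalized to ACTB, GAPDH and POLR2A, with bidirectional fitting versus DMSO.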

Sequence of Broad substrate specificity ATP-binding cassette transporter ABCG2 (Homo sapiens) (Q9UNQ0 whole entry, looked up): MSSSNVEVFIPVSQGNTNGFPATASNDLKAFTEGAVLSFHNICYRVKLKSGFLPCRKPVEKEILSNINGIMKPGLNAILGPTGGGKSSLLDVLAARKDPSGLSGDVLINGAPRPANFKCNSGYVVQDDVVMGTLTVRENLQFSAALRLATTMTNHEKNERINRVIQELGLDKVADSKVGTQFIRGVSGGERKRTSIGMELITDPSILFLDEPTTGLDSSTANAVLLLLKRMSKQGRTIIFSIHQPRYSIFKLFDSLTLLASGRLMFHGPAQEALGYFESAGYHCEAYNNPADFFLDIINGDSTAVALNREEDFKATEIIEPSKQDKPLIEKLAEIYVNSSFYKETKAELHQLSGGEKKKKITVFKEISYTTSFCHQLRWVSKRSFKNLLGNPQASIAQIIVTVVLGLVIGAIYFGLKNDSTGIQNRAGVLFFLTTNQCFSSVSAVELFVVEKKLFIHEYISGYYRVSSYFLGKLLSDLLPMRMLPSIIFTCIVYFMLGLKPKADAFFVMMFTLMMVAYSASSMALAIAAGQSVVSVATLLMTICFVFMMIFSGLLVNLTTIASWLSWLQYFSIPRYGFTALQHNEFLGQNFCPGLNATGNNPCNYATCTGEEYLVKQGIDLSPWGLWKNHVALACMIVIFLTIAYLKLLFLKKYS

For the compound `Cc1c2ccccc2c(C)c2c1ccc1ccccc12`, the AC50 in [1] was 40.9 µM (active); in test [2], 75 µM (active); in test [4] it was 61.9 µM (active); in test [5], 13 µM (active); in test [7] it was 50 µM (active); in [8], 12.7 µM (active). For the same compound, the AC50 is 30.6 µM (active) in test [9]; 27.7 µM (active) in [12]; 39.7 µM (active) in test [13]; 63.1 µM (active) in test [15]; 51.5 µM (active) in test [17]; 29.6 µM (active) with BCL2L11 (gene 10018). Further, the AC50 in test [18] is 50 µM (active). Besides, the call in [3], in [6], in test [10], in test [11], in [14] and in [16] was inactive.
Turning to `O=C(OCCCCCCOC(=O)c1ccccc1)c1ccccc1`, the compound was classed as inactive in [1], in test [2], in test [4], in test [5], in [6] and in [7]. Besides, the outcome in test [8], in [9], in test [10], in test [19], in test [11] and in test [12] was inactive. Besides, the outcome (in [13]; in [14]; in test [15]; in test [17]; with BCL2L11 (gene 10018); in [18]) was inactive.
Consider `O=c1[nH]sc2ccccc12`, for which the compound was classed as inactive in [1], in [2], in [4], in test [5], in test [6] and in [7]. The outcome in test [8], in [9], in test [10], in [19], in [11] and in test [12] was inactive. The compound was classed as inactive (in test [13]; in test [14]; in [15]; in test [17]; with BCL2L11 (gene 10018); in test [18]).

The term AC50 denotes the concentration at which the activity in the assay is half-maximal.
